# Active and inactive are the calls of the source.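 The calls were made as follows: active = relative FRET score above 0.01, or acceptor fluorescence over 30% below the sample-well median; inactive = the rest.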
# Biological target: Protein Rev (Human immunodeficiency virus type 1 group M subtype B (isolate WMJ22)) (UniProt P05866)
# Experiment: disruptors of Rev peptide-RRE RNA complex – biochemical, FRET, acceptor and relative FRET calls, confirmation (AID 837);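 also: relative FRET combines rise in Cy5 acceptor with fall in fluorescein donor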
# Settings: Fl-Rev peptide / Cy5-RRE RNA FRET, 1536-well; at 8 µM
# Protein Rev (Human immunodeficiency virus type 1 group M subtype B (isolate WMJ22)), sequence (P05866 whole entry, looked up): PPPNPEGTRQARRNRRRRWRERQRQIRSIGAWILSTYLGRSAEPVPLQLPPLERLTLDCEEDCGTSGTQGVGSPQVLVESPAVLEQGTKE
row,Compound,outcome
1,c1ccc(COc2ccc(OCCCCN3CCCCC3)cc2)cc1,inactive
2,COc1ccc(NC(=O)Nc2ccc(N(C)C)cc2)cc1,inactive
3,N=c1n(CCO)c2ccccc2n1CCOc1ccccc1,inactive
4,CCCCN1CCc2c1nc1ccc(Br)cc1c2N,inactive
5,CCOC(=O)c1cn2nc(-c3ccc(OCC)cc3)cc2nc1C1CCN(C(=O)OC(C)(C)C)CC1,inactive
6,Cc1occc1C(=O)Nc1sc2c(c1C(N)=O)CCC(C(C)(C)C)C2 (stereo not given),inactive
7,CCCCCCCCNc1ncnc2ccccc12,inactive
8,CC(=O)c1ccc2c(c1)c1ccccc1n2CC(C)C,inactive
9,N=c1c2c(n(Cc3ccc(F)cc3)c3c1CCC3)CCC2,inactive
10,N#Cc1c(NCCN)nc(-c2ccco2)c2c1CCCC2,inactive
11,NCCCCCc1nnc(SCc2ccccc2Cl)o1,inactive
12,Cc1ccsc1C1NC(=O)c2c(sc3c2CCN(C)C3)N1 (stereo not given),inactive
13,O=[N+]([O-])c1ccc2nc(-c3ccc(Cl)cc3)n(OCc3ccccc3)c2c1,inactive
14,Cc1ccc2[nH]c(=O)c3cc(C(=O)NCCN4CCN(C)CC4)sc3c2c1,inactive
15,CCC(C)(C)c1ccc(OCCN2C(=O)NC(C)(C)C2=O)cc1,inactive
16,CCN1C2=NCCCN2c2cc(C)c(C)cc21,inactive
17,Cc1ccc(C)n1-c1sccc1C(=O)O,inactive
18,CCOC(=O)Cn1c(=N)n(Cc2ccccc2)c2ccccc21,inactive
19,O=C(Cn1cnc2ccccc2c1=O)N1CCOCC1,inactive
20,OC(CNC1CCCC1)COc1c(F)cc(Br)cc1F (stereo not given),inactive

row,Compound,outcome
1,NCCCCCc1nnc(SC/C=C/c2ccccc2)o1,inactive
2,CC(=O)c1ccc(NC(=O)c2ccc3nc(-c4ccco4)c(-c4ccco4)nc3c2)cc1,inactive
3,CC(C)(c1ccccc1)c1ccc(OCCCNCCO)cc1,inactive
4,CC1=NN(c2ccccc2)C(=O)C1N=Nc1ccc(N)cc1 (stereo not given),active; fluoresces like the acceptor
5,O=c1nc(N2CCCC2)nc(Nc2ccccc2)[nH]1,inactive
6,CC1CC(C)CN(Cc2nc(N)nc(Nc3ccccc3)n2)C1 (stereo not given),inactive
7,OC(COCCC12CC3CC(CC(C3)C1)C2)CN1CCCCC1 (stereo not given),inactive
8,CCN(CC)CC(O)COCCC12CC3CC(CC(C3)C1)C2 (stereo not given),inactive
9,CC(=Nc1ccc(C)cc1)c1sc2ccccc2c1O,inactive
10,CNCCCOc1ccc(C(C)(C)c2ccccc2)cc1,active
11,OCCN=c1cc(-c2ccccc2)oc2ccc(Cl)cc12,inactive
12,COc1ccc(/C=C/c2cc(-c3ccc(C)cc3)o[n+]2C)cc1,active
13,Cc1cccc(N2C(N)=NC(N)=NC23CCCCC3)c1,inactive
14,O=C(Nc1nccs1)c1ccc(-c2ccccc2Cl)o1,inactive
15,CC[n+]1c(/C=C/Nc2ccccc2)oc2ccccc21,active; fluoresces like the donor
16,COC(=O)c1scc(C)c1N/N=C(\C)c1ccc(F)cc1F,inactive
17,Cc1nc(Nc2ccc(F)cc2)[nH]c(=O)c1CCC(C)C,inactive
18,O=C(O)c1ccc2c(c1)[C@@H]1C=CC[C@@H]1[C@H](c1ccccn1)N2,inactive; quenches the donor
19,Cc1cc(Cl)c(OCCCNCc2ccccc2)c(Br)c1,inactive
20,C=CCn1cc(-c2ccccc2)cc(C#N)c1=O,inactive
